Measurements as given in PubChem BioAssay (EPA / NIEHS).
Activity calls are given as the source filed them. Rule for the calls: active = hit-call score of the fitted dose curve at least 0.9, where 1 is the maximum; inactive = score below 0.9.

Assay: ATG_Sox_CIS: Attagene CIS-FACTORIAL HepG2 Assay for human SRY-box transcription factor (SOX) (AID 2282960)
Settings: HepG2 Attagene cis-factorial SOX reporter, mRNA; actives raise or lower the signal
Protocol: ATG_CIS is a cell-based, multiplexed-readout assay that uses HepG2, a human liver cell line, with measurements taken at 24 hours after chemical dosing in a 24-well plate.ATG_Sox_CIS is one of 52 assay component(s) measured or calculated from the ATG_CIS assay. It is designed to make measurements of mRNA induction, a form of inducible reporter, as detected with fluorescence intensity signals by Reverse transcription polymerase chain reaction (RT-PCR) and Capillary electrophoresis technology.Data from the assay component ATG_Sox_CIS was analyzed into 1 assay endpoint. This assay endpoint, ATG_Sox_CIS, was analyzed with bidirectional fitting relative to DMSO as the negative control and baseline of activity. Using a type of inducible reporter, measures of mRNA for gain or loss-of-signal activity can be used to understand the reporter gene at the transcription factor-level as they relate to the gene SOX1. Furthermore, this assay endpoint can be referred to as a primary readout, because this assay has produced multiple assay endpoints where this one serves a reporter gene function. To generalize the intended target to other relatable targets, this assay endpoint is annotated to the dna binding intended target family, where the subfamily is HMG box protein.
Human liver HepG2 cells are transiently transfected with multiple reporter transcription units (MRTUs) in 6-well plates using FuGene 6 reagent (Roche; 3 ml FuGene/1 mg DNA). The MRTU constructs are regulated by a cis-regulating element (promoter). […] A major difference between the CIS and TRANS system is that in CIS activities of endogenous TFs are measured, whereas the TRANS assay evaluates changes in activities of exogenous, chimeric NR-Gal4 proteins. […] At the end of 24 hour incubation, total RNA was isolated using TriZol reagent (Invitrogen). The isolated RNA is then reverse-transcribed using oligo(dT) primer and Mo-MLV reverse transcriptase (Invitrogen) with DNAse I (Ambion) treatment for 30 min. The one-tenth of the produced cDNA was amplified by PCR using Taq DNA polymerase (Invitrogen) and two reporter sequence-specific primers. The PCR products were fluorescently labeled by primer extension with 6-arboxyfluorescein (6-FAM) 5'-labeled reporter sequence-specific primer (2 min at 95 C, 20 s at 68 C and 10 min at 72 C) and these products were digested with 5U of HpaI (New England Biolabs) for 2h at 37 C. The fragments were purified using Qiaquick PCR columns (Qiagen), analyzed on an ABI 3130xL genetic analyzer (Applied Biosystems) with peak positions identified by using a set of X-rhodamine (ROX)-labeled MapMarker1000 molecular weight standards (BioVentures). The raw capillary electrophoresis data was processed using Attagraph software (Attagene).

SMILES | outcome | AC50
CCOC(=O)C=Cc1ccccc1 | inactive | 
CCC(C)(C)c1cc(O)c(C(C)(C)CC)cc1O |  | 100 µM (active)
O=C(OCc1ccccc1)c1ccccc1O | inactive | 
CCC(=O)OC(C)(C)C1CC=C(C)CC1 (stereo not given) | inactive | 
CC1=CCC(C(C)C)=CC1 | inactive | 
OCC=Cc1ccccc1 | inactive | 
CCCCCCC(C)O (stereo not given) | inactive | 
NC(=O)c1cccnc1 | inactive | 
CCCC(O)C(CC)CO (stereo not given) | inactive | 
CC(C)C(=O)c1ccccc1 | inactive | 
Nc1ccc(O)c(N)c1 | inactive | 
NC(=O)c1c(Cl)cccc1Cl | inactive | 
NC(=O)NC(N)=O | inactive | 
O=c1cc(-c2ccc(O)cc2)oc2cc(O)cc(O)c12 | inactive | 
Nc1ccn([C@H]2CC[C@@H](CO)O2)c(=O)n1 | inactive | 
CC(=O)CCC(=O)O | inactive | 
CC1=C(C=O)C(C)(C)CCC1 | inactive | 
CC(=O)CCC=C(C)CCC=C(C)C | inactive | 
CC1(C)CC(=O)CC(C)(C)N1 | inactive | 
[Cl][Dy]([Cl])[Cl] | inactive | 

SMILES | outcome | AC50
CCCCCCCCCCCCCC(=O)OCC | inactive | 
CCCc1ccc(N)cc1 | inactive | 
CC1=CC(C)C(C=O)C(C)C1 (stereo not given) (tested in a mixture with another compound) | inactive | 
CC1(C)[C@H](C=C(Cl)Cl)[C@H]1C(=O)OCc1cccc(Oc2ccccc2)c1 | inactive | 
N#CCCNCCC#N | inactive | 
O=C(O)c1ccccc1O | inactive | 
CCCCN(CCO)CCO | inactive | 
CC(=O)c1ccc2ccccc2c1 | inactive | 
CN1CCc2cccc3c2[C@H]1Cc1ccc(O)c(O)c1-3 | inactive | 
CCCCCCCCCCO[C@@H]1O[C@H](CO)[C@@H](O)[C@H](O)[C@H]1O | inactive | 
CCOC(=O)CC(C)C | inactive | 
N=C1N=C(N)c2ccccc21 | inactive | 
Cc1cc(O)c(C)c(C)c1O | inactive | 
CCCCCCCCOC(C)=O | inactive | 
CCCC1CCOC(C)S1 (stereo not given) | inactive | 
O=C(O)c1cc2ccccc2cc1O | inactive | 
CC(C)(C)c1cc(CCC(=O)OCCSCCOC(=O)CCc2cc(C(C)(C)C)c(O)c(C(C)(C)C)c2)cc(C(C)(C)C)c1O | inactive | 
CC1(C)CC(N)CC(C)(CN)C1 (stereo not given) | inactive | 
CC/C=C\CCOC(=O)C(C)C | inactive | 
C[N+](C)(C)CCO | inactive | 
